Screening data as filed in PubChem BioAssay.
Pf apPOL block: Pf-apPOL DNA polymerase inhibition. Recombinant Pf-apPOL, molecular beacon fluorescence, 1.5 h. inhibition, % at 10 µM. 0.25% of 210,000 active
mHTT CaM bind: disrupts binding of mutant huntingtin to calmodulin; P42858; AlphaScreen His-mHTT/GST-CaM binding, luminescence; inhibition, % at 15 µM; 3.6% of 190,000 active; AID 1671202
Large screens that a line does not name were inactive. Only some compounds are listed: those with a hit (about 3.6% of all), similar ones and a draw of the others. Cut-off read from the data, not from the text of the source: active = inhibition above about 50%; inactive = the rest.

Oc1c(C(c2ccncc2)N2CCOCC2)ccc2cccnc12 (configuration not stated)	mHTT CaM bind 100
COC(=O)Nc1ccc(S(=O)(=O)N2CCCc3cccc(O)c32)cc1	none
O=C(Nc1ccc(F)cc1)N1CC2CCCN2c2ccccc21 (configuration not stated)	none
N#Cc1cc2c(nc1SCC(O)COc1ccc(Cl)cc1)CCCC2 (configuration not stated)	none
CCOc1ccc2nc(NC(=O)/C=C/c3ccccc3)sc2c1	none
COC(CNC(=O)c1ccc(N2CCc3ccccc32)c([N+](=O)[O-])c1)OC	mHTT CaM bind 58
COc1ccc(C2CC(=O)C3=C(C2)Nc2ccccc2NC3c2cc(C)ccc2C)cc1 (configuration not stated)	mHTT CaM bind 62
COc1ccccc1C1CC(c2ccc(C)cc2C)=NN1C(=O)CN1CCOCC1 (configuration not stated)	mHTT CaM bind 63.1
COc1ccccc1-c1cc(C(=O)NC(C)C)no1	none
Cc1cccc(-n2nc3c(c2NC(=O)c2ccc4c(c2)OCO4)CS(=O)C3)c1C (configuration not stated)	none
O=C(NCc1ccco1)C(=O)Nc1ccc2c(c1)OCO2	none
O=C(NC1CCCC1)c1ccc2c(c1)nc1n2CCN(Cc2ccccc2)C1=O	none
CN1c2ccc(Cl)cc2C(=O)NC12CCN(C(=O)c1ccc(F)cc1)CC2	none
CCc1ccc(C(=O)N2CCC(n3c(-c4ccco4)nc4cccnc43)C2)cc1 (configuration not stated)	mHTT CaM bind 76
Cc1nc2c(C(=O)NCc3cccnc3)cnn2c(C)c1Cc1cccc(Br)c1	mHTT CaM bind 58
CCCC(=O)NC(c1ccc(Cl)cc1Cl)c1ccc2cccnc2c1O (configuration not stated)	mHTT CaM bind 100
COc1ccc2[nH]cc(CCN3CC(C(=O)Nc4cc(F)cc(F)c4)CC3=O)c2c1 (configuration not stated)	none
COc1cccc(OC)c1C(=O)NCCc1ccccc1	none
O=C(c1ccc(OCC2CCCN(C(=O)c3ccoc3)C2)cc1)N1CCOCC1 (configuration not stated)	none
O=c1[nH]c2ccccc2c(=O)n1Cc1ccccc1	none
Nc1ccc(O)c(-c2nc3ccccc3s2)c1	none
O=C(O)c1cccnc1SCc1ccc([N+](=O)[O-])cc1	none
O=C(O)CC1(CC(=O)Nc2ccc3[nH]c(=O)nc(-c4ccccc4)c3c2)CCCC1	none
COc1ccc(C2CC(=O)C3=C(C2)Nc2ccccc2NC3c2cc(Cl)c(O)c(OC)c2)cc1 (configuration not stated)	none
Oc1ccccc1C=Nc1cc(C(F)(F)F)ccc1N1CCCC1	none
O=C(NCCc1ccc(N2CCCC2)cc1)c1ccccc1	none
Cc1ccccc1C(=O)N1CCc2c(c(C(=O)NCc3ccc(Cl)cc3)nn2C)C1	none
O=c1cc2oc3cc(O)c(-c4ccc(O)cc4O)cc3nc-2cc1-c1ccc(O)cc1O	mHTT CaM bind 100 (no result: Pf apPOL block)
COc1ccc(Oc2ccc(C(F)(F)F)cc2NC(=O)c2ccc(OC)cc2)cc1	none (no result: mHTT CaM bind)
CC(Sc1n[nH]c2nc3ccccc3n12)C(=O)O (configuration not stated)	none
CCC(=O)N1CCc2c(c(C(=O)NCc3ccccc3)nn2C)C1	none
OCc1nc2ccccc2n1Cc1ccc(Cl)c(Cl)c1	mHTT CaM bind 73
COc1cccc2cc(C(=O)Nc3nccs3)c(=Nc3ccccc3Cl)oc12	none
CCNC(=O)c1c(NC(=O)c2ccccc2)sc2c1CCCC2	none
COCCNC(=O)c1cc2c(n1C)CCN(Cc1cccc(OC)c1)C2	none
O=C(CNCCO)Nc1sc2c(c1C(=O)Nc1ccc(Br)cc1)CCC2	mHTT CaM bind 66.4
O=S(=O)(NC1CCCCC1)c1ccc2[nH]c3c(c2c1)CCCC3	mHTT CaM bind 87
O=c1c(-c2cnn(-c3ccccc3)c2)coc2cc(O)ccc12	none
C#CCOc1cc(Br)c(/C=C2/NC(=O)NC2=O)cc1OCC	none
O=C1C(=O)N(CCN2CCOCC2)C(c2cccc([N+](=O)[O-])c2)C1=C(O)c1ccc(F)cc1 (configuration not stated)	none
Cc1cccn2c(=O)c3cc(C(=O)NCc4ccco4)c(=N)n(C4CCCCC4)c3nc12	none
O=C(Nc1cc(F)ccc1F)N1CCn2cccc2C1Cc1ccccc1 (configuration not stated)	none
CN(C)c1cccc(C(=O)NCCc2nc3ccccc3c(=O)[nH]2)c1	none
O=C1CSC(c2cn(-c3ccccc3)nc2-c2cccs2)N1Cc1ccccc1 (configuration not stated)	none
COc1cccc(N2CC(C(=O)Nc3c(C(N)=O)oc4ccccc34)CC2=O)c1 (configuration not stated)	mHTT CaM bind 59.0
COc1cccc(-c2coc3cc4oc(=O)c5cc(OC)ccc5c4cc23)c1	none
Cc1cc(O)c(C=Nc2cc(Cl)ccc2O)cc1C	mHTT CaM bind 52
CC(C)C(=O)Nc1ccc(C2(C(=O)N3CCN(c4ccccn4)CC3)CCCCC2)cc1	none
COc1cccc2c1NC(c1ccc([N+](=O)[O-])cc1)C1CC=CC21 (configuration not stated)	mHTT CaM bind 70
Cc1ccc(NCc2ccc([N+](=O)[O-])cc2)cc1C	mHTT CaM bind 60
Nc1ccc(Cl)c(-c2nc3ncccc3o2)c1	none
CC(=O)c1cccc(NS(=O)(=O)c2ccc3[nH]c4c(c3c2)CCCCC4)c1	mHTT CaM bind 99
N#CC1=C(N)Oc2n[nH]c(-c3cccs3)c2C1c1ccc([N+](=O)[O-])s1 (configuration not stated)	mHTT CaM bind 55
COc1ccccc1NC(=O)Nc1ccc(Cl)c(Cl)c1	none
CC(=O)N1CCc2nn(CC(=O)Nc3ccccc3C(C)C)c(=O)cc2C1	none
Cc1ccc2nc(-c3ccccc3N)[nH]c2c1	none
COc1ccc(C2C(=C(O)c3ccc(Cl)cc3)C(=O)C(=O)N2C)cc1 (configuration not stated)	none
COc1ccc(Nc2nc(NN)nc(OCC(F)(F)F)n2)cc1	mHTT CaM bind 92 (no result: Pf apPOL block)
CN1c2cc(C(=O)N3CCN(c4ccccn4)CC3)ccc2C(=O)N2CCCCC21 (configuration not stated)	none
COc1cccc(CN2CCc3c(cc(C(=O)NCc4ccc(F)cc4)n3C)C2)c1	mHTT CaM bind 54
COc1ccc(C)cc1NC(=O)C(=O)NCCCN1CCCC1=O	none
O=C(NC1(C(=O)Nc2ccc3c(c2)OCCO3)CCCC1)c1ccccn1	none
Cc1[nH]c2ccccc2c1SCCNC(=O)COc1ccc(Cl)cc1	mHTT CaM bind 84
COc1ccc([C@H]2C=C3CNS(=O)(=O)[C@H]3C[C@H]2OC(=O)c2cccc(C)c2)cc1	mHTT CaM bind 82
O=C(Cn1cnc2c(c1=O)CN(Cc1ccccc1)CC2)NCCCc1ccccc1	none
CC(=O)NC(c1ccc(Cl)cc1)c1ccc2cccnc2c1O (configuration not stated)	mHTT CaM bind 100
CN(C)C1CCCCC1NS(=O)(=O)c1ccc(Cl)cc1 (configuration not stated)	none
Cc1cc(C)cc(Cn2cc(CN3CC(N4CCCC4)CS3(=O)=O)nn2)c1 (configuration not stated)	none
Cc1nn(Cc2nnc(SCC(=O)c3ccc(Cl)cc3)o2)c(C)c1Br	none (no result: mHTT CaM bind)
COc1ccc(CNCc2cc3c(cc2[N+](=O)[O-])OCO3)cc1	none
Nc1ccnc(=O)[nH]1	Pf apPOL block 105.3 (no result: mHTT CaM bind)
CC1CCN(C(c2ccc(N(C)C)cc2)c2cc(C(C)(C)C)c(O)c(C(C)(C)C)c2)CC1 (configuration not stated)	mHTT CaM bind 66
O=C(NC1CCCc2ccccc21)C1CCN(Cc2c[nH]c3ccccc23)CC1 (configuration not stated)	mHTT CaM bind 70
O=c1ccc(-c2ccc(Cl)cc2)nn1CCNS(=O)(=O)c1ccc2c(c1)CCCC2	mHTT CaM bind 80
O=C1CCC(=O)N1c1nc2ccccc2s1	none
COc1ccc2c(c1)OC(=Cc1cccc(O)c1)C2=O	none
